A selection: hits, their analogues and other compounds. The true share with any hit is near 10%.
HP1b binding inh – inhibitors of HP1-beta chromodomain binding to methylated histone tails; AID 540317; AlphaScreen HP1-beta / biotin-H3K9me3 peptide binding; 390,000 tested, 0.56% active; Potency, µM (highest dose often 114 µM), for inactives: at the top dose activity change, negative = inhibition, usual class: inhibitors; further: nearly all actives have a fitted effect of over 70% in size
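AlphaScreen: HP1-beta (50 nM) preformed 30 min with biotin-H3(1-18)K9me3 peptide (50 nM) in PBS pH 7.4, 0.01% Tween-20. Compound added for 30 min at RT, then streptavidin donor/nickel chelate acceptor beads (10 ug/mL) for 30 min.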
L3MBTL1 inh – L3MBTL1 (human) inhibition | 230,000 tested, 0.66% active | AlphaScreen L3MBTL1–H3K9me1 peptide binding | Potency, µM (doses to about 57.1 µM), for inactives: top-dose activity, negative = inhibition, actives largely listed as inhibitors; further: on the % scale 0 is the no-effect control and ±100 the full control effect; nearly all actives have a fitted effect of over 60% in size
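L3MBTL1 (50 nM) pre-complexed 30 min with biotinylated H3(1-15)K9me1 peptide (75 nM), then compounds added for 30 min at room temperature; AlphaScreen streptavidin donor/nickel chelate acceptor beads (10 ug/mL final) read after 30 min dark incubation.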
GLS inh – blocks human kidney-isoform glutaminase activity; O94925; 410,000 tested, 0.21% active; Potency, µM (doses to about 45.5 µM), inactives show at the highest dose activity change, negative = inhibition, usual class: inhibitors; GLS enzymatic activity, qHTS titration; AID 624170; further: on the % scale 0 is the no-effect control and ±100 the full control effect
Target sequence (O94925 whole entry, looked up, canonical isoform): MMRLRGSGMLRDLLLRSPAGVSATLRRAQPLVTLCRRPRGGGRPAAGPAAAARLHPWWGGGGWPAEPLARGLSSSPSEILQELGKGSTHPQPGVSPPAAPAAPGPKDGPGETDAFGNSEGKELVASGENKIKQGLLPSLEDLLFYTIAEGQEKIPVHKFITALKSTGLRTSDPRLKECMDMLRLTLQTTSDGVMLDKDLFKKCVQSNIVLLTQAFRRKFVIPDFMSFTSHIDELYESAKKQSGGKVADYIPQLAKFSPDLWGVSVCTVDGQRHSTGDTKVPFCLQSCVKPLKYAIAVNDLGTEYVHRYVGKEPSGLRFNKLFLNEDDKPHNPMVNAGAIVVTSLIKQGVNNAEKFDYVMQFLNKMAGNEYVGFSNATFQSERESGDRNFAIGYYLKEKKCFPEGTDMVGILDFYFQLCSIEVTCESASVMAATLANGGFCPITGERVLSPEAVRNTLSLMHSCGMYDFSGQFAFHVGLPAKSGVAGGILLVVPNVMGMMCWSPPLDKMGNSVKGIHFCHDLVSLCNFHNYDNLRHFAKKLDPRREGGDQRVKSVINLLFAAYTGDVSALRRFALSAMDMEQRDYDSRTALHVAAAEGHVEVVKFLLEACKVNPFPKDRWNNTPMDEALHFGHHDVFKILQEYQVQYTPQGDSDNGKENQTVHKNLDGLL
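Coupled fluorescence readout: glutamate oxidase/HRP/Amplex Red detect glutamate formed by hKGA from L-glutamine (1 mM solution added). Buffer 45 mM KH2PO4 pH 8.2, 0.02% Tween-20; reads at t0 and 30 min RT.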
G9a inh – blocks human histone lysine methyltransferase G9a; Q96KQ7; G9a H3K9 monomethylation, AlphaScreen, 2 h; Potency, µM (top dose mostly 102 µM), for inactives: at the top dose activity, negative = inhibition, actives largely listed as inhibitors; 350,000 tested, 8.8% active; further: on the % scale 0 is the no-effect control and ±100 the full control effect; nearly all actives have a fitted effect of over 75% in size
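AlphaScreen read-out: biotin-H3K9 peptide (500 nM) methylation by 20 nM enzyme with 20 uM SAM, 2 h at room temperature after 15 min compound preincubation; anti-monomethyl H3K9 antibody plus donor/acceptor beads, 10 min dark.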
BAZ2B inh – blocks human BAZ2B; 360,000 tested, 4.4% active; Potency, µM (top dose mostly 114 µM), without a hit: at the highest dose activity change, negative = inhibition, most hits filed as inhibitors; AID 504333; AlphaScreen BAZ2B-H3K14Ac peptide displacement; Q9UIF8; further: on the % scale 0 is the no-effect control and ±100 the full control effect; nearly all actives have a fitted effect of over 60% in size
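BAZ2B 50 nM plus b-H3(5-23)K14Ac 50 nM, PBS pH 7.4/0.01% Tween-20, 30 min RT; compound added (max 110 uM), 30 min RT; streptavidin donor/Ni-chelate acceptor beads 10 ug/mL final, 20 min dark; AlphaScreen read.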
JMJD2A Tudor – blocks the human JMJD2A Tudor domain | AlphaScreen JMJD2A-Tudor / H3K4me3 peptide binding | Potency, µM (doses to about 114 µM), for inactives: at the top dose activity change, negative = inhibition, actives largely listed as inhibitors | 390,000 tested, 4.4% active | AID 504339; further: on the % scale 0 is the no-effect control and ±100 the full control effect; nearly all actives have a fitted effect of over 50% in size
An asterisk follows results filed as active; ? = inconclusive; · = no result given; [ ] = another dose, or the depositor's remark. The call rests on the fitted dose curve; in most records, active means well fitted curve in the direction sought with a large enough effect; inconclusive means small, poorly fitted or top-dose-only effect, or another doubt; inactive means no such curve, though single readings can be large; an effect the other way counts as inactive or inconclusive. Potency means the concentration at half of the fitted maximal effect.

SMILES	HP1b binding inh	L3MBTL1 inh	GLS inh	G9a inh	BAZ2B inh	JMJD2A Tudor
CCOc1ccc(NC(=O)c2cc3ccccc3cc2OC)cc1	69%	8%	-17%	4%	-11%	8%
CCc1ccc(NC(=O)c2ccc3[nH]c(C)c(C)c3c2)cc1	39%	·	0%	-17%[59 µM]	-28%	-18%
COc1ccc(-c2c/c(=N\c3nc(-c4ccccc4)c(C)s3)c3ccccc3o2)cc1O	?	·	10%	?	50µM*	?
CCN(CC)CCC(c1cc(OC)c(OC)c(OC)c1)c1c(OC)cc(OC)c2c(C)cc(=O)oc12 (stereo not given)	16%	·	3%	17%[59 µM]	9%	-25%
Cc1ccn2c(Nc3ccc4c(c3)OCCO4)c(-c3ccc(C)o3)nc2c1	-7%	·	-5%	25µM*	32µM*	45µM*
S=c1nc(-c2cc(Cl)cc(Cl)c2)[nH][nH]1	-1%	5%	4%	22µM*	-5%	79µM*
COc1cc(OC)c(OC)cc1CNc1cc(C)ccc1OC	?	?	21%	7.9µM*	·	40µM*
CCOC(=O)C1CCN(C(=O)c2cc(COc3ccc(OC)c4ccccc34)on2)CC1	-18%	·	16%	45µM*	?	-16%
O=C1CCSc2cccc3cccc(c23)N1	5%	-5%	-3%	-32%[59 µM]	-24%	-8%
COc1cc(C2NC(=O)c3c(sc4c3CCN(C)C4)N2)ccc1OC(=O)c1ccccc1 (stereo not given)	-4%	·	-3%	10µM*	-25%	-34%
Cc1c(C(=O)NCc2ccc(Cl)cc2)sc2nc3n(c(=O)c12)CCC3	-24%	·	-6%	-23%[59 µM]	-35%	?
CCOc1ccc(S(=O)(=O)N2CCN(C(=O)CCOc3ccccc3C)CC2)cc1	26%	-2%	1%	13µM*	8%	-2%
CCN(CC)CCN(CC(=O)N(C1CCCCC1)C1CCCCC1)C(=O)c1ccco1	?	·	-9%	45µM*	50µM*	1.6µM*
CCN(CC)CCn1c2c(c(SCC(=O)NCc3ccccc3)nc1=O)CCCC2	22%	-13%	-8%	9%[0.501 µM]	-2%	3%
C=CCn1c(SCC(=O)c2ccc(Br)cc2)nnc1C(CC(C)C)NC(=O)c1cccs1 (stereo not given)	28%	·	-4%	50µM*	-10%	-28%
COc1ccc(C2c3c(n(C)c4ccccc34)C(=O)N2CC(=O)Nc2ccc(Cl)cc2)cc1 (stereo not given)	-14%	·	2%	-4%[59 µM]	-9%	-28%
CCOc1ccc(/C=N/NC(=O)c2cc(-c3ccco3)nc3ccccc23)cc1	33%	4%	-1%	14%[59 µM]	8%	-10%
Cc1cc(/C=C2\SC(=O)N(CC(=O)Nc3ccccc3F)C2=O)c(C)n1C	27%	·	-5%	-6%[59 µM]	?	-4%
C/C=C/Cn1c(SCc2ccc(C)cc2)nc2c1c(=O)[nH]c(=O)n2C	-13%	-1%	1%	25µM*	-5%	-20%
CSc1ccc(/C=C/C(=O)N2CCCN(C)CC2)cc1	-11%	·	1%	22µM*	-31%	-36%
